From PubChem BioAssay (NCATS) come the findings set out here.

Molecules are shown by their SMILES. Results filed as inconclusive are left out. A call without a number means that no potency is given here. Active and inactive are the calls of the source. Calls come from the whole dose curve; as a rule, active = well fitted inhibition curve with a large enough effect; inconclusive = small, poorly fitted or top-dose-only effect; inactive = no such curve, though single readings can be large or run the other way.

The test concerns Zika virus NS2B-NS3 protease (linked construct). Nature of the test: Primary screen NINDS Rhodamine qHTS for Zika virus inhibitors (AID 1347160). Note: nearly all actives have a fitted effect of over 55% in size. Conditions: purified NS2B-NS3 protease, Rhodamine110 substrate fluorescence; series mostly up to 57.1 µM. From the text: Avindra Nath, Ph.D., National Institute of Neurological Disorders and Stroke (NINDS), Bethesda, MD
Radhakrishnan Padmanabhan, Ph.D., Georgetown University (GU), Washington D.C.
Zika Virus causes congenital defects, including microcephaly and is associated with Guillain-Barre syndrome, eningoencephalitis and myelitis in infected adult. […] Using a target-based approach, we hope to establish a screening paradigm to uncover novel, cell-active NS2B-NS3 protease (Zika Virus) specific inhibitors from NCATS' collection of small molecules using qHTS.
Four assay panel was created to identify potential Zika Virus inhibitors. Namely, (1) GU unlinked NS2B-NS3 AMC tagged protease qHTS, (2) GU unlinked NS2B-NS3 Rhodamine tagged protease qHTS, (3) NINDS linked NS2B-NS3 AMC tagged protease qHTS, (4) NINDS linked NS2B-NS3 Rhodamine tagged protease qHTS. Active compounds were re-acquired and re-screened to confirm inhibition. Inhibitors were further screened against various confirmatory and counterscreens in dose response format.
Early Translation Branch (ETB)
National Center for Advancing Translational Sciences (NCATS), Rockville, MD
National Institute of Health (NIH), Bethesda, Maryland
For the linked assay, Nath lab (NINDS) provided the purified linked NS2B-NS3 protease which is consists of hydrophilic domain of NS2B linked to the NS3 protease domain by a flexible (-[…]-) linker. Control compound aprotinin is obtained from Thermo Scientific (#78432; Waltham, Massachusetts). Rhodamine110 substrate ([N-Cbz]-Nle-Lys-Arg-Arg-Rhod110-Arg-Arg-Lys-Nle-[N-Cbz]) was purchased from either Genscript or Bachem.
1536-well Protease (Rhodamine110 Substrate) Assay:
Briefly, 3 microL of enzyme (25 nM final concentration), in assay buffer (10 mM Tris-HCl pH 8.0 with 0.01% Tween 20) were dispensed into a 1,536-well solid-bottom black plate (Greiner Bio One, Monroe, NC). Twenty-three nL of compounds (final concentration range 7.28 nM to 114 microM) or control Aprotinin (final concentration range 3.47 nM to 114 microM) were transferred via Wako Pin-tool (Wako Automation, Richmond, VA). Samples were incubated (room temperature, protected from light) for 15 minutes followed by a 1 microL Rhodamine110 substrate addition (1.5 microM final concentration). Plates were then immediately read on a ViewLux High-throughput CCD imager (PerkinElmer, Waltham, MA) equipped with FITC fluorescence optics (480(20) nm excitation, 540(25) nm emission), then incubated (room temperature, protected from light) for 15 minutes (~15% conversion). The change in fluorescence intensity over the 15-minute reaction period was normalized against no-inhibitor and no-enzyme controls and the resulting percent inhibition data were fitted to a 4-parameter Hill equation. Aprotinin was used as intraplate control.
(In general: In qHTS, concentration-response curves come from the screen itself.)
As for `C[C@H]1CC(=O)Nc2cccc(-c3cnn(C(C)(C)C)c3)c2N1`, the Potency entry was “inactive”.
On to `C/C=C/C=C/C(O)=C1\C(O)=C(C)C(=O)[C@@]2(C)OC(=O)[C@@](C)(NC(=O)/C=C/C(=O)O)[C@@H]12`, for which the Potency entry is “inactive”.
As for `CC(C)=C/C=C\[C@H](C)[C@H]1CC[C@]2(C)C[C@@H]3C(C)=CC(=O)C3/C(CO)=C\C[C@@H]12` (stereo not given in full), the Potency result is “inactive”.
Still for that read-out and setting: then `COc1c2c(c(C)c3c1C(=O)OC3)O[C@@]1(C)CCC3(C(C)(C)O)OC(=O)CC[C@]3(C)[C@H]1C2` (stereo not given in full), with “inactive”.
With `C[C@@H]1O[C@@H](O[C@@H]2CO[C@@H](O[C@H]3CC[C@@]4(C)C(CC[C@]5(C)C4CC=C4[C@@H]6CC(C)(C)CC[C@]6(C(=O)O[C@@H]6O[C@H](CO)[C@@H](O)[C@H](O)[C@H]6O)CC[C@]45C)[C@]3(C)CO)[C@H](O)[C@H]2O[C@@H]2O[C@H](CO)[C@@H](O)[C@H](O)[C@H]2O)[C@H](O)[C@H](O)[C@H]1O` (stereo not given in full), the Potency result was “inactive”.
On the same count and under the same terms, in the case of `O=C(C(c1ccccc1)c1ccccc1)N1CCN(CC(O)COc2cccc3ncccc23)CC1` (stereo not given) it was “inactive”.
In the case of `CC1(C)CCC2(C(=O)OC3OC(CO)C(O)C(O)C3O)CCC3(C)C(=CCC4C5(C)CCC(OC6OC(C(=O)O)C(OC7OC(CO)C(O)C(O)C7O)C(OC7OC(CO)C(O)C(O)C7O)C6O)C(C)(C)C5CCC43C)C2C1` (stereo not given), the Potency result was “inactive”.
Turning to `O=C(O)c1ccc(CN2CCC(CN[C@@H]3C[C@H]3c3ccccc3)CC2)cc1`, the Potency entry was “inactive”.
For the compound `COc1cc(O)cc(C)c1C(=O)O[C@@H]1[C@H](O)[C@@H](CO)O[C@H]1n1ccc(=O)[nH]c1=O`, the Potency result was “inactive”.
The same measure, in the same setting: then `Cc1cc(Nc2nc(NC(C)c3ncc(F)cn3)ncc2Cl)n[nH]1` (stereo not given), with “inactive”.
On the same count and under the same terms, in the case of `CC(O)c1cc(C(=O)N[C@@H](C)Cn2ccc(-c3ccc(C#N)c(Cl)c3)n2)n[nH]1` (stereo not given in full) it was “inactive”; in that of `C[C@@H]1O[C@@H](O[C@H]2[C@@H]3C=CO[C@@H](O[C@@H]4O[C@H](CO)[C@@H](O)[C@H](O)[C@H]4O)[C@@H]3[C@@]3(CO)O[C@@H]23)[C@H](OC(=O)/C=C/c2ccccc2)[C@H](O)[C@H]1O`, “inactive”.
For `C[C@@H]1O[C@@H](O[C@H]2[C@H](OC(=O)[C@]34CCC(C)(C)C[C@H]3C3=CCC5[C@@]6(C)C[C@H](O)[C@H](O[C@@H]7O[C@H](CO)[C@@H](O)[C@H](O)[C@H]7O)[C@@](C)(CO)C6[C@H](O)C[C@@]5(C)[C@]3(C)CC4)OC[C@H](O)[C@@H]2O)[C@H](O)[C@H](O)[C@H]1O[C@@H]1OC[C@@H](O)[C@H](O[C@@H]2OC[C@](O)(CO)[C@H]2O)[C@H]1O` (stereo not given in full), the activity change, negative = inhibition is 21.5% [at 10.7 µM] (inactive).
Consider `C=C1C[C@]23C[C@H]1CC[C@H]2C1=C[C@H]2OC(=O)[C@@](C)([C@H]1[C@@H]3C(=O)O)[C@H]2O`, for which the Potency result was “inactive”.
For `CC(C)(C)NCCCNC(=O)c1cccc(Br)c1`, the Potency result was “inactive”.
Same read-out and setting: then `COc1ccccc1Oc1ccc(N(Cc2cccnc2)S(=O)(=O)CC(F)(F)F)cc1`, with “inactive”.
Consider `CC1OC(OC2CCC3(C)C(CCC4(C)C3CC=C3C5CC(C)(C)CCC5(C(=O)OC5OC(CO)C(O)C(O)C5O)CCC34C(=O)O)C2(C)C)C(O)C(O)C1O` (stereo not given), for which the Potency result was “inactive”.
The same measure, in the same setting: in the case of `CC1(C)CCC[C@@]2(C)C1[C@H](OC(=O)/C=C/C=C/C(=O)O)C=C1COC(=O)[C@@]12O` (stereo not given in full) it was “inactive”; in that of `C=C(C)C1CCC2(C(=O)O)CCC3(C(=O)O)C(CCC4C5(C)CCC(O)C(C)(C(=O)O)C5CCC43C)C12` (stereo not given), “inactive”; in that of `COc1ccc(N(C)c2nc(C)nc3ccccc23)cc1`, “inactive”.
As for `N=c1nc2n(cc1F)C1OC(CO)C(O)C1O2` (stereo not given), the Potency entry is “inactive”.
As for `CC/C=C/CC1=C(CCCCC(CCC(=O)O)OC(C)=O)CCC1=O` (stereo not given), the Potency entry is “inactive”.
Take `COc1ccc([C@@H]2OC[C@H]3[C@@H]2CO[C@@H]3c2ccc(OC3OC(CO)C(O)C(O)C3O)c(OC)c2)cc1OC` (stereo not given in full): the Potency result is “inactive”.
Consider `CC(C)[C@@H]1C(=O)N(S(C)(=O)=O)[C@@H]2CCN(C(=O)/C=C/CN3CCCCC3)[C@H]21`, for which the Potency result is “inactive”.
Same read-out and setting: in the case of `CCOc1cc(N2CCC(O)CC2)ccc1Nc1ncc2c(n1)N(C1CCCC1)CCC(=O)N2C` it was “inactive”.
For `C[C@@H]1O[C@@H](O[C@H]2[C@H](O)[C@@H](O[C@@H]3O[C@H](CO)[C@@H](O)[C@H](O[C@@H]4O[C@H](CO)[C@@H](O)[C@H](O)[C@H]4O)[C@H]3O)[C@H](O[C@H]3CC[C@@]4(C)C(=CC[C@@H]5C4CC[C@@]4(C)C5C[C@@H]5OC6(CC[C@@](C)(CO[C@@H]7O[C@H](CO)[C@@H](O)[C@H](O)[C@H]7O)O6)[C@@H](C)[C@@H]54)C3)O[C@@H]2CO)[C@H](O)[C@H](O)[C@H]1OC1OC(CO)C(O)C(O)C1O` (stereo not given in full), the activity change, negative = inhibition is -10.4% [at 10.7 µM] (inactive).
In the case of `Clc1cc2c(NC3CCCC3)nnc(-c3ccncc3)c2cc1Cl`, the Potency entry is “inactive”.
On the same count and under the same terms, in the case of `O=C(O[C@H]1[C@@H]2C[C@@H]3OC[C@](O)([C@@H]1Cl)[C@H]2C(O[C@@H]1O[C@H](CO)[C@@H](O)[C@H](O)[C@H]1O)O3)c1ccc(O)c(O)c1` (stereo not given in full) it was “inactive”; in that of `C=C(C(=O)O)C1CC2=C(C)CCCC2(C)C[C@@H]1O` (stereo not given in full), “inactive”.
On the same count and under the same terms, then `CCC(O)C(C)C1CCC(C(C)C(=O)O)O1` (stereo not given), with “inactive”; and `C[C@@H]1O[C@@H](O[C@H]2[C@H](O)[C@@H](O)[C@H](O[C@H]3[C@H](O[C@H]4CC[C@@]5(C)C(=CC[C@@H]6C5CC[C@]5(C)[C@@H]7[C@H](C[C@@H]65)O[C@]5(CC[C@@](C)(CO[C@@H]6O[C@H](CO)[C@@H](O)[C@H](O)[C@H]6O)O5)[C@H]7C)C4)O[C@H](CO)[C@@H](O)[C@@H]3O)O[C@@H]2CO)[C@H](O)[C@H](O)[C@H]1O` (stereo not given in full), with “inactive”.
Still for that read-out and setting: in the case of `CC1(C)C=CN2C(=O)C3=CCCN3C(=O)[C@@H]2C[C@@]12Nc1ccccc1C2=O` it was “inactive”; in that of `COCC1OC(OC(C)(C)C2CCC3(C)C=C(C4CCC5C4(C)CC(O)C4OC(C(C)(C)OC6OC(CO)C(O)C(O)C6NC(C)=O)CCC45C)CCC3O2)C(NC(C)=O)C(O)C1O` (stereo not given), “inactive”.
Turning to `O=C(Nc1ccc(-c2ccncc2)cc1)N[C@H](CO)c1ccccc1`, the Potency result was “inactive”.
Take `CC#CC(=O)N1CCC[C@H]1c1nc(-c2ccc(C(=O)Nc3ccccn3)cc2)c2c(N)nccn12`: the Potency result was “inactive”.
`C=C1[C@@H]2CC[C@@H]3[C@@](CCC4C(C(=O)O)(C(=O)O)C[C@@H](O[C@@H]5O[C@H](CO)[C@@H](O)[C@H](O)[C@H]5OC(=O)CC(C)C)C[C@]43C)(C2)[C@H]1O` (stereo not given in full): the Potency result is “inactive”.
With `CC1(C)CC[C@]2(C(=O)O[C@@H]3O[C@H](CO)[C@@H](O)[C@H](O)[C@H]3O)CC[C@]3(C)C(=CCC4[C@@]5(C)C[C@@H](O)[C@H](O)C(C)(C)C5CC[C@]43C)C2[C@@H]1O` (stereo not given in full), the Potency entry is “inactive”.
In the case of `COc1ccccc1NC(=O)OCC1CCN(C(=O)OC(C)(C)C)CC1`, the Potency result was “inactive”.
Still for that read-out and setting: then `CC1=C(C(=O)O[C@@H]2O[C@H](COC3OCC(O)C(O)C3O)[C@@H](O)[C@H](O)[C@H]2O)C(C)(C)CCC1` (stereo not given in full), with “inactive”.
On the same count and under the same terms, in the case of `C[C@@]12C[C@]3(O)O[C@H](O1)[C@]1(COC(=O)c4ccccc4)[C@H]3C[C@@]12O[C@@H]1O[C@H](CO)[C@@H](O)[C@H](O)[C@H]1O` it was “inactive”.
